Laboratory results taken from the supplement of paper PMC13380429.

System: Vero E6 infected with SARS-CoV-2
Experiment: inhibition of SARS-CoV-2 cytopathic effect; higher = more antiviral protection, active = above 15
Details: 48 h

Measured: inhibition of SARS-CoV-2 cytopathic effect

CCC1(C)CC(=O)NC(=O)C1 [bemegride]
inactive: 1 nM -1.73% | 8.33 nM -2.18% | 100 nM -2.05% | 833.33 nM 1.29% | 10000 nM -2.8%

C=C(C)[C@@H]1CC=C(CO)CC1 [perillyl-alcohol]
inactive: 1 nM 2.64% | 8.33 nM -3.02% | 100 nM 2.99% | 833.33 nM 2.39% | 10000 nM -1.2%

COc1ccc(CC(C)NCC(O)c2ccc(O)c(NC=O)c2)cc1 (stereo not given) [formoterol]
inactive: 1 nM 0.12% | 8.33 nM 2.33% | 100 nM 1.69% | 833.33 nM 0.54% | 10000 nM 10.8%

C[C@@H]1CCO[C@H]2Cn3cc(C(=O)NCc4ccc(F)cc4F)c(=O)c(O)c3C(=O)N12 [dolutegravir]
inactive: 1 nM -0.6% | 8.33 nM 1.42% | 100 nM 4% | 833.33 nM 1.93% | 10000 nM 4.1%

O=C(N[C@H](Cc1ccccc1)C(=O)O)c1sc2cc(F)ccc2c1Cl
inactive: 1 nM 2.8% | 8.33 nM 1.61% | 100 nM 0.39% | 833.33 nM 1.13% | 10000 nM 3.31%

Cc1cccc(Nc2nc(-c3ccncc3)cs2)c1
inactive: 1 nM 0.53% | 8.33 nM -0.51% | 100 nM -0.62% | 833.33 nM 8.36%
active: 10000 nM 48.4%

N#CC(c1ccc(Cl)cc1)c1c(Cl)cc(-n2ncc(=O)[nH]c2=O)cc1Cl (stereo not given) [diclazuril]
inactive: 1 nM -4.3% | 8.33 nM -0.75% | 100 nM 0.27% | 833.33 nM 1.84% | 10000 nM 0.73%

O=C(CNC(=O)c1cccc(C(F)(F)F)c1)N[C@@H]1CCN(Cc2ccc(Cl)cc2)C1 [teijin-compound-1]
inactive: 1 nM -1.08% | 8.33 nM -0.19% | 100 nM 0.66% | 833.33 nM -1.99% | 10000 nM -4.88%

CO/N=C1\CN(c2nc3c(cc2F)c(=O)c(C(=O)O)cn3C2CC2)CC1CN (stereo not given) [gemifloxacin]
inactive: 1 nM -4.74% | 8.33 nM -3.09% | 100 nM 0.76% | 833.33 nM 1.02% | 10000 nM 5.76%

COC(=O)/C=C/C(=O)OCCN1C(=O)CCC1=O [diroximel-fumarate]
inactive: 1 nM -3.18% | 8.33 nM -0.95% | 100 nM -3.4% | 833.33 nM -1.82% | 10000 nM 11.3%

CC(C)(Sc1cc(C(C)(C)C)c(O)c(C(C)(C)C)c1)Sc1cc(C(C)(C)C)c(O)c(C(C)(C)C)c1 [probucol]
inactive: 1 nM -0.06% | 8.33 nM 2.66% | 100 nM 0.1% | 833.33 nM -0.2% | 10000 nM 1.98%

OCCOc1ccc(/C(=C(/CCCl)c2ccccc2)c2ccccc2)cc1 [ospemifene]
inactive: 1 nM -2.23% | 8.33 nM 1.01% | 100 nM 3.19% | 833.33 nM 3.68% | 10000 nM 8.11%

CCCCCCCCc1ccc(CCC(N)(CO)CO)cc1 [fingolimod]
active: 10000 nM 15.2%
inactive: 1 nM 0% | 8.33 nM 2.1% | 100 nM -0.53% | 833.33 nM -4%

CN1C2C=C(c3sccc3Br)CC1CC2 (stereo not given)
active: 1 nM 24.2%
inactive: 8.33 nM -2.54% | 100 nM -0.99% | 833.33 nM -2.31% | 10000 nM 3.11%

Oc1cc(O)c2cc(O)c(-c3cc(O)c(O)c(O)c3)[o+]c2c1 [delphinidin]
inactive: 1 nM -3.03% | 8.33 nM -3.65% | 100 nM -0.94% | 833.33 nM -1.2% | 10000 nM -3.76%

C[C@@H]1C[C@@H]([C@H](O)CC2CC(=O)NC(=O)C2)C(=O)[C@@H](C)C1 [cycloheximide]
inactive: 1 nM 2.12% | 8.33 nM 2.86% | 100 nM 6.34%
active: 833.33 nM 27.6% | 10000 nM 17.4%

COc1cc(C(C)=O)ccc1O [apocynin]
inactive: 1 nM 0.03% | 8.33 nM -1.17% | 100 nM -2.23% | 833.33 nM -0.09% | 10000 nM 1.17%

CNCc1ccc(-c2cc(-c3nc(-c4ccc(S(=O)(=O)C(C)C)cc4)cnc3N)on2)cc1
active: 833.33 nM 24.5% | 10000 nM 25.2%
inactive: 1 nM 0.45% | 8.33 nM 3.25% | 100 nM 1.09%

CCCCOC(=O)c1cc2c(cn1)[nH]c1ccccc12 [beta-CCB]
inactive: 1 nM -1.28% | 8.33 nM -1.62% | 100 nM -0.04% | 833.33 nM -2.91% | 10000 nM -5.4%
